The sample as a whole holds a higher share of hits than the screen did.
Tb PYK inh – inhibitors of Trypanosoma brucei pyruvate kinase; hit rate 0.12% among 410,000; TbPYK enzyme, Kinase-Glo Plus ATP luminescence, 45 min; Potency, µM (series often up to 76.8 µM), inactives show top-dose activity, negative = inhibition, most hits filed as inhibitors; further: potency means the concentration at half of the fitted maximal effect; on the % scale 0 is the no-effect control and ±100 the full control effect; nearly all actives have a fitted effect of over 50% in size
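T. brucei PYK with substrate was exposed to pin-transferred compounds across a concentration series, then started with 130 uM ADP (final). After 45 min at room temperature, Kinase-Glo Plus luminescence was read, normalized and curve-fitted.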
FBPA Giardia inh – blocks Giardia fructose-bisphosphate aldolase activity; A8B2U2; purified Giardia FBPA; Potency, µM (series often up to 59.6 µM), for the others: at the highest dose activity, negative = inhibition, usual class: inhibitors; hit rate 0.71% among 290,000; further: potency means the concentration at half of the fitted maximal effect; on the % scale 0 is the no-effect control and ±100 the full control effect; nearly all actives have a fitted effect of over 55% in size
Target sequence (A8B2U2 whole entry, looked up): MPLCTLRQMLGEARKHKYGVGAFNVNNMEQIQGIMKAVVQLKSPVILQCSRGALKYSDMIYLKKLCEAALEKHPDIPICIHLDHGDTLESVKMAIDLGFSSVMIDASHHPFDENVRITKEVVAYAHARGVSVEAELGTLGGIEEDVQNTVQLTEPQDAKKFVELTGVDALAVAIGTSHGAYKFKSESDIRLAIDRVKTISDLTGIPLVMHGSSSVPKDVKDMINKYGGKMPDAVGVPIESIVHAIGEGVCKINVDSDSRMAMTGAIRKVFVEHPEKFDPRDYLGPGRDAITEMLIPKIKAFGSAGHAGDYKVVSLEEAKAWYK
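40 nM FBPA preincubated 10 min at RT with compound (up to 57.5 uM final), then substrate plus GAPDH/TPI/NAD/arsenate coupling and diaphorase/resazurin added. Fluorescence read after 20 min at RT, 525/598 nm.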
Shiga inhibitor – inhibitors of Shiga toxin in Vero cells | Vero cells, Shiga toxin protein synthesis inhibition reporter | inhibition, % at 38.7 µM | hit rate 9.2% among 290,000 | AID 2315; in the data active means inhibition mostly above about 28%, no sharp cut-off; inactive means mostly below about 43%; further: 0% is about no effect
RE007 growth inh – less growth of the S. pombe RE007 Vpr strain | hit rate 0.21% among 360,000 | Potency, µM (titrated, usually from 92.2 µM), inactives show at the top dose activity change, negative = less growth, hits mostly inhibitors | S. pombe RE007 Vpr strain, BacTiter-Glo ATP luminescence, 24 h | AID 651644; active means well fitted falling curve with a large enough effect; inconclusive means small, poorly fitted or top-dose-only effect; inactive means no such curve, though single readings can be large or run the other way; further: potency means the concentration at half of the fitted maximal effect; on the % scale 0 is the no-effect control and ±100 the full control effect; nearly all actives have a fitted effect of over 50% in size
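Fission yeast strain RE007, carrying one chromosomally integrated HIV-1 vpr copy, was seeded at OD 0.01 in PMG+AL medium with 23 nL pinned compound. After 24 h at 30 °C and 99% humidity, viability was read by BacTiter-Glo luminescence.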
Cycloheximide cs – affects cycloheximide protein synthesis inhibition readout, counter-screen; cell reporter, cycloheximide protein synthesis inhibition counterscreen; hit rate 12% among 300,000; max response, %; in the data active means max response mostly above about 13%, no sharp cut-off; inactive means mostly below about 14%; further: read at 38.3 µM for the half of the compounds with a filed dose; 0% is about no effect
LmPK inhibitor – LmPK (Leishmania mexicana) enzyme inhibition; Q27686; purified LmPK, Kinase-Glo ATP luminescence, 1 h; Potency, µM (titrated, usually from 57.5 µM), for the others: top-dose activity change, negative = inhibition, actives largely listed as inhibitors; hit rate 0.37% among 290,000; AID 1721; further: potency means the concentration at half of the fitted maximal effect; on the % scale 0 is the no-effect control and ±100 the full control effect
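Purified LmPK (0.1 nM) converted ADP (0.1 mM) to ATP with PEP (0.5 mM) in imidazole buffer pH 7.2 with KCl and MgCl2, 1 h at room temperature. ATP was read by Kinase-Glo luminescence; data normalized to uninhibited and no-enzyme controls.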
The depositor's hits bear a star; [ ] = dose if it differs, or a comment. Unless noted, the call rests on the fitted dose curve; in most records, active means well fitted curve in the direction sought with a large enough effect; inconclusive means small, poorly fitted or top-dose-only effect, or another doubt; inactive means no such curve, though single readings can be large; an effect the other way counts as inactive or inconclusive.

COc1cccc(NC(=O)COC(=O)COc2ccccc2[N+](=O)[O-])c1 was read as Tb PYK inh -8.8%, FBPA Giardia inh -4.3%, Shiga inhibitor -10.7, Cycloheximide cs -6.7 and LmPK inhibitor 1.6%.
For O=C1CCc2cc(S(=O)(=O)NC(C(=O)Nc3ccc(F)cc3)c3ccccc3)ccc2N1 (configuration not stated) the results were Tb PYK inh -13.4%.
O=C(c1ccc2c(c1)OCCO2)N(Cc1cccnc1)c1nc2c(F)cc(F)cc2s1 was read as Tb PYK inh -1.7%.
`COc1cccc(/C=N/Nc2nn3cnnc3c3ccccc23)c1` gave Tb PYK inh -8.5%, FBPA Giardia inh -2.7%, Shiga inhibitor 21.9, RE007 growth inh -0.7%, Cycloheximide cs 4.5 and LmPK inhibitor 25.1µM*.
For C=CCc1cccc(/C=N/n2cnnc2)c1O the results were Tb PYK inh -8.4%, FBPA Giardia inh -7.7%, Shiga inhibitor -3.5, RE007 growth inh -19.5%, Cycloheximide cs -2.8 and LmPK inhibitor 3.9%.
Screening Cc1cc2cc(NC(=O)c3ccco3)ccc2[nH]1 returned Tb PYK inh -16.4%, FBPA Giardia inh inconclusive, Shiga inhibitor 137.0*, RE007 growth inh -8.5%, Cycloheximide cs 61.2* and LmPK inhibitor 1.9%.
`CCc1ccc(C(=O)NCc2cccs2)s1` gave Tb PYK inh -0.9%, FBPA Giardia inh -4.6%, Shiga inhibitor 89.2*, RE007 growth inh 4.2%, Cycloheximide cs 36.6* and LmPK inhibitor 4.1%.
`CC1(c2ccccc2)NC(=S)N2C1NC(=S)N2c1ccccc1` (configuration not stated) gave Tb PYK inh -12.1%, FBPA Giardia inh inconclusive, Shiga inhibitor 17.8, RE007 growth inh 2.0%, Cycloheximide cs 0.7 and LmPK inhibitor 2.4%.
`CC(C)(C)c1ccc(S(=O)(=O)N2CCC(CO)(CC3CCCCO3)CC2)cc1` (configuration not stated) gave Tb PYK inh -5.7%, FBPA Giardia inh 2.4%, Shiga inhibitor -4.6, RE007 growth inh 3.9%, Cycloheximide cs -0.9 and LmPK inhibitor 8.1%.
For CCC(=O)Nc1ccc(C(=O)OCc2ccccc2)cc1 the results were Tb PYK inh 9.7%, FBPA Giardia inh 11.4%, Shiga inhibitor 77.4*, RE007 growth inh 8.3%, Cycloheximide cs 39.0* and LmPK inhibitor -2.7%.
`Cc1nc(CC(=O)Nc2ccc(N(C)C)cc2)cs1` gave Tb PYK inh -6.9%.
Screening CC1CCN(C(=O)COC(=O)c2ccccc2NC(=O)c2ccco2)CC1 returned Tb PYK inh 7.9%, FBPA Giardia inh 11.8%, Shiga inhibitor 100.8*, RE007 growth inh -18.2%, Cycloheximide cs 44.0* and LmPK inhibitor 0.7%.
Screening COc1ccc(C2=COc3ccccc3C(=O)N2)cc1 returned Tb PYK inh -4.7%, FBPA Giardia inh 8.8%, Shiga inhibitor 55.6*, RE007 growth inh -24.2%, Cycloheximide cs 21.1* and LmPK inhibitor 7.5%.
Screening COc1ccc(/C=N/NC(=O)c2cccc(Br)c2)cc1CSc1ccccn1 returned Tb PYK inh 5.5%, FBPA Giardia inh 3.0%, Shiga inhibitor 29.4, RE007 growth inh -10.6%, Cycloheximide cs 15.4 and LmPK inhibitor 4.3%.
COC(=O)Cn1ncn2c(cc3oc(C)cc32)c1=O was read as Tb PYK inh -22.5%, FBPA Giardia inh 3.0%, Shiga inhibitor 76.2*, RE007 growth inh 0.8%, Cycloheximide cs 40.2* and LmPK inhibitor 2.2%.
CC1=C(\C=C/C(C)=C/C=C\C(C)=C\C(=O)O)C(C)(C)CCC1 was read as FBPA Giardia inh 5.6%.
For COc1ccc(CC(=O)Nc2ccc(-c3cn4ccccc4n3)cc2)cc1 the results were Tb PYK inh 1.6%, FBPA Giardia inh 0.8%, Shiga inhibitor 112.4*, RE007 growth inh 0.7%, Cycloheximide cs 25.2* and LmPK inhibitor -1.3%.
Screening Fc1ccc(/C=N/NC(=S)Nc2ccc(Cl)cc2Cl)cc1 returned Tb PYK inh 9.4%, FBPA Giardia inh -0.8%, Shiga inhibitor -5.4, RE007 growth inh 1.9%, Cycloheximide cs 11.9 and LmPK inhibitor 2.7%.
CCOC(=O)c1c(C)[nH]c(C(=O)CN2C(=O)NC3(CCCC3)C2=O)c1C was read as Tb PYK inh 0.0%, FBPA Giardia inh 4.7%, Shiga inhibitor 52.1*, RE007 growth inh 5.0%, Cycloheximide cs 28.7* and LmPK inhibitor 0.2%.

Screening results: PubChem BioAssay, National Center for Advancing Translational Sciences (NCATS)
